Where “and” joins values, the source holds several entries; their conditions need not be identical. Equal values may be shown once. Hit rate of the full screen: of about 350,000 compounds, about 5,500 (1.6%) were called active.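 How the source made its calls: active means significant combined selectivity score with lowered wild-type GFP, culture density cut under 30%, mutant RFP and density less affected; inactive means any of these conditions unmet.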 For the sample, actives were picked, then their nearest neighbours and some compounds at random.
Assay: GFP drop in mixed WT/humanized-ribosome E. coli culture – GFP/RFP fluorescence, OD600, single point, bacterial rRNA inhibitor project, primary screen (AID 720706)
Details: E. coli WT GFP vs humanized-ribosome RFP mutants, 24 h; GFP signal change (wild-type ribosome): stronger effect = lower value, concentration not given here unless noted; OD600 change: measured here: OD600 growth unless noted; RFP signal change: measured here: RFP humanized mutant strains, concentration not given here unless noted
For `O=C(CN1CCCC1=O)NCCc1ccccc1`, the GFP signal change (wild-type ribosome) was 13.1% (inactive), the OD600 change was 9.85% and the RFP signal change was 2.04%. For `Brc1ccc2c(c1)CNCc1cnnn1-2`, the GFP signal change (wild-type ribosome) was 21.4% [stronger effect = lower value, DMSO median 0, no signal -100] (inactive), the OD600 change was 6.17% [measured here: OD600 growth, DMSO median 0, no signal -100] and the RFP signal change was 0.786% [measured here: RFP humanized mutant strains, DMSO median 0, no signal -100, concentration not given here]. In the case of `CC(=O)N1C[C@@H]2C(c3ccc(Br)cc3)[C@H](C1)N2C` (stereo not given in full), the GFP signal change (wild-type ribosome) is reported as -0.325% [stronger effect = lower value, DMSO median 0, no signal -100] (inactive) and 1.25% [stronger effect = lower value, DMSO median 0, no signal -100] (inactive), the OD600 change is reported as 4.6% [measured here: OD600 growth, DMSO median 0, no signal -100] and 7.11% [measured here: OD600 growth, DMSO median 0, no signal -100] and the RFP signal change is reported as -3.94% [measured here: RFP humanized mutant strains, DMSO median 0, no signal -100, concentration not given here] and 0.471% [measured here: RFP humanized mutant strains, DMSO median 0, no signal -100, concentration not given here]. In the case of `CCOc1ccc(-c2cc(C)[n+](CCN(CC)CC)c(-c3ccc(OCC)cc3)c2)cc1`, the GFP signal change (wild-type ribosome) is reported as -47.8% (active), the OD600 change is reported as -15.2% and the RFP signal change is reported as -13.2%. With `O=S(=O)(c1ccccc1)N1CCC2CCNC2C1` (stereo not given) the GFP signal change (wild-type ribosome) was 32.8% [stronger effect = lower value, DMSO median 0, no signal -100] (inactive), the OD600 change was 20.2% [measured here: OD600 growth, DMSO median 0, no signal -100] and the RFP signal change was 4.31% [measured here: RFP humanized mutant strains, DMSO median 0, no signal -100, concentration not given here]. With `O=C(Cc1ccncc1)N1CCCCN2[C@H](CO)[C@@H](c3ccc(C#CC4(O)CCCC4)cc3)[C@H]2C1` the GFP signal change (wild-type ribosome) was 5.65% (inactive), the OD600 change was 9.16% and the RFP signal change was 1.41%. For `C[C@]12CCC3C(CC[C@H]4[C@H](O)[C@H](O)CC[C@]34C)C1CCC2=O` (stereo not given in full), the GFP signal change (wild-type ribosome) was -22.2% (inactive), the OD600 change was -18.8% and the RFP signal change was 3.96%. In the case of `O=C1CC(=O)N(Cc2ccccc2)C(=O)N1CCCCCCN1C(=O)CC(=O)N(Cc2ccccc2)C1=O`, the GFP signal change (wild-type ribosome) is reported as -23.4% (active), the OD600 change is reported as 8% and the RFP signal change is reported as -3.78%. With `FC(F)(F)CN1CC2NC(C1)C2c1ccc(Br)cc1` (stereo not given) the GFP signal change (wild-type ribosome) was -1.54% [stronger effect = lower value, DMSO median 0, no signal -100] (inactive), the OD600 change was -0.568% [measured here: OD600 growth, DMSO median 0, no signal -100] and the RFP signal change was -0.0575% [measured here: RFP humanized mutant strains, DMSO median 0, no signal -100, concentration not given here]. For `C=CCN1[C@@H]2CN(S(C)(=O)=O)C[C@H]1C2c1ccc(Br)cc1` (stereo not given in full), the GFP signal change (wild-type ribosome) was 0.44% [stronger effect = lower value, DMSO median 0, no signal -100] (inactive), the OD600 change was -2.24% [measured here: OD600 growth, DMSO median 0, no signal -100] and the RFP signal change was 0.309% [measured here: RFP humanized mutant strains, DMSO median 0, no signal -100, concentration not given here]. In the case of `O=C(Cc1ccccc1)N1CCCCN2[C@H](C1)[C@H](c1ccc(C#CC3(O)CCCC3)cc1)[C@@H]2CO`, the GFP signal change (wild-type ribosome) is reported as -0.103% (inactive), the OD600 change is reported as -5.65% and the RFP signal change is reported as -2.06%. With `CCC(C)NC1(c2ccccc2)CCCCC1` (stereo not given) the GFP signal change (wild-type ribosome) was 11.4% (inactive), the OD600 change was 7.39% and the RFP signal change was 4.1%. With `COC(=O)[C@@H]1[C@@H](CO)[C@@H]2Cn3c(ccc(-c4cccc(C(=O)N(C)C)c4)c3=O)[C@H]1N2C(=O)NC(C)C` the GFP signal change (wild-type ribosome) was 1.25% (inactive), the OD600 change was 8.61% and the RFP signal change was -0.784%. With `CC12CCC3C(CCC4CC(=O)CCC43C)C1CC(=NO)C2=O` (stereo not given) the GFP signal change (wild-type ribosome) was -22% (active), the OD600 change was -9.98% and the RFP signal change was 4.28%. For `CS(=O)(=O)N1CCC2CCNC2C1` (stereo not given), the GFP signal change (wild-type ribosome) was -44.3% [stronger effect = lower value, DMSO median 0, no signal -100] (inactive), the OD600 change was -74.4% [measured here: OD600 growth, DMSO median 0, no signal -100] and the RFP signal change was -13% [measured here: RFP humanized mutant strains, DMSO median 0, no signal -100, concentration not given here]. In the case of `CN(C)CC1Oc2ccccc2OC1(O)c1ccccc1` (stereo not given), the GFP signal change (wild-type ribosome) is reported as -40.9% (active), the OD600 change is reported as -11.5% and the RFP signal change is reported as -12.2%. For `CN(c1ccccc1)c1ccc([N+](=O)[O-])c2nonc12`, the GFP signal change (wild-type ribosome) was -8.38% (active), the OD600 change was -3.73% and the RFP signal change was -4.23%. For `Cc1ncoc1C(=O)NCC1=C(c2cccc3ccccc23)C[C@@H]2CC[C@H]1N2Cc1ccco1`, the GFP signal change (wild-type ribosome) was 5.41% (inactive), the OD600 change was -0.665% and the RFP signal change was -7.54%. In the case of `Clc1ccc([C@@H]2CC3CCC2N3)cn1` (stereo not given in full), the GFP signal change (wild-type ribosome) is reported as 0.922% [stronger effect = lower value, DMSO median 0, no signal -100] (inactive), the OD600 change is reported as -1.31% [measured here: OD600 growth, DMSO median 0, no signal -100] and the RFP signal change is reported as -1.9% [measured here: RFP humanized mutant strains, DMSO median 0, no signal -100, concentration not given here]. In the case of `COC(=O)[C@@H]1[C@@H](CO)[C@@H]2Cn3c(ccc(-c4ccc(F)cc4)c3=O)[C@H]1N2C(C)=O`, the GFP signal change (wild-type ribosome) is reported as -1.54% (inactive), the OD600 change is reported as -1.06% and the RFP signal change is reported as -2.02%. For `C/C=C/c1ccc(C2[C@@H]3CN(S(C)(=O)=O)C[C@H]2N3)cc1` (stereo not given in full), the GFP signal change (wild-type ribosome) was 0.848% [stronger effect = lower value, DMSO median 0, no signal -100] (inactive), the OD600 change was 10.1% [measured here: OD600 growth, DMSO median 0, no signal -100] and the RFP signal change was 0.743% [measured here: RFP humanized mutant strains, DMSO median 0, no signal -100, concentration not given here]. For `FC(F)(F)CN1CC2C(c3ccc(Br)cc3)C(C1)N2CC1CC1` (stereo not given), the GFP signal change (wild-type ribosome) was -5.85% [stronger effect = lower value, DMSO median 0, no signal -100] (inactive), the OD600 change was -3.54% [measured here: OD600 growth, DMSO median 0, no signal -100] and the RFP signal change was -0.25% [measured here: RFP humanized mutant strains, DMSO median 0, no signal -100, concentration not given here]. In the case of `C/C(=N/O)c1ccc2ccc3ccccc3c2c1`, the GFP signal change (wild-type ribosome) is reported as -48% (active), the OD600 change is reported as -16.4% and the RFP signal change is reported as -10.4%. In the case of `COc1cccc(-c2ccc3n(c2=O)C[C@@H]2[C@@H](CO)[C@H](C(=O)O)[C@H]3N2C(=O)c2cnccn2)c1`, the GFP signal change (wild-type ribosome) is reported as 0.18% (inactive), the OD600 change is reported as 2.71% and the RFP signal change is reported as -2.44%. For `O=[N+]([O-])c1cnc2ccc3ccccc3c2c1`, the GFP signal change (wild-type ribosome) was -67.7% (inactive), the OD600 change was -75.7% and the RFP signal change was -31.1%. With `C[C@]12CCC3C(CC[C@H]4C[C@@H](O)CC[C@]34C)C1C[C@@H](O)[C@H]2O` (stereo not given in full) the GFP signal change (wild-type ribosome) was -1.03% (inactive), the OD600 change was 2.49% and the RFP signal change was 0.13%. With `O=C(O)[C@H]1[C@H](CO)[C@H]2Cn3c(cccc3=O)[C@@H]1N2C(=O)c1ccccc1` the GFP signal change (wild-type ribosome) was 2.42% (inactive), the OD600 change was 7.83% and the RFP signal change was -1.92%. With `COc1ccccc1CN1[C@@H](CO)[C@@H](c2ccccc2)C12CN(C(=O)Cc1ccccc1)C2` the GFP signal change (wild-type ribosome) was -13.7% [stronger effect = lower value, DMSO median 0, no signal -100] (inactive), the OD600 change was -27.1% [measured here: OD600 growth, DMSO median 0, no signal -100] and the RFP signal change was -0.899% [measured here: RFP humanized mutant strains, DMSO median 0, no signal -100, concentration not given here]. For `CCN(CC)c1ccc([N+](=O)[O-])c2cccnc12`, the GFP signal change (wild-type ribosome) was -44.1% (inactive), the OD600 change was -57.8% and the RFP signal change was -2.59%. In the case of `COC(=O)[C@@H]1[C@@H](CO)[C@@H]2Cn3c(ccc(C4=CCCCC4)c3=O)[C@H]1N2CC1CC1`, the GFP signal change (wild-type ribosome) is reported as -0.199% (inactive), the OD600 change is reported as -2.21% and the RFP signal change is reported as -0.887%.

Reference: PubChem BioAssay AID720706 (Broad Institute, 2013)
